Cathepsin G inh = cathepsin G (human) inhibition. P08311. purified enzyme, AMC-tetrapeptide fluorescence, pooled mixtures. inhibition, % at 5 µM (by protocol). 62,000 tested, 0.2% active. AID 581;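 active = inhibition above 20% in each of the two mixture wells holding the compound; inactive = inhibition of 20% or less in either well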
PLAP act = activates human placental alkaline phosphatase. P05187. purified PLAP enzyme, luminescent substrate read-out; hits give high values. activation fold at 20 µM. 96,000 tested, 1.2% active; in the data active = activation fold above about 2
FXIa inh mix = factor XIa (human) inhibition, mixture screen | purified FXIa, fluorogenic substrate, pooled mixtures | inhibition, % at 5 µM | 62,000 tested, 0.19% active;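 also: each value is inhibition by a whole ten-compound pool holding the compound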
Target sequence (P03951 19-387 limits assumed): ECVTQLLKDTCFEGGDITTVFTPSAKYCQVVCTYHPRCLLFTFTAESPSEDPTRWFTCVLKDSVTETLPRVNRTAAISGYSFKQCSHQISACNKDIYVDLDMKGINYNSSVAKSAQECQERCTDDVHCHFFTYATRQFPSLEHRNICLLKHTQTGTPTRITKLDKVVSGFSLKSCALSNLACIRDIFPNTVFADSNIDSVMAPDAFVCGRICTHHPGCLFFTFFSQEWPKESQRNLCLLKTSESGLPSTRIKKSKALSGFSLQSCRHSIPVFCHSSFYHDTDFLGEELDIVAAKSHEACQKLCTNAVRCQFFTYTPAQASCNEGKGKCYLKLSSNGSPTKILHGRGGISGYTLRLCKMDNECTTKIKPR
Target sequence (P03951 388-625 limits assumed): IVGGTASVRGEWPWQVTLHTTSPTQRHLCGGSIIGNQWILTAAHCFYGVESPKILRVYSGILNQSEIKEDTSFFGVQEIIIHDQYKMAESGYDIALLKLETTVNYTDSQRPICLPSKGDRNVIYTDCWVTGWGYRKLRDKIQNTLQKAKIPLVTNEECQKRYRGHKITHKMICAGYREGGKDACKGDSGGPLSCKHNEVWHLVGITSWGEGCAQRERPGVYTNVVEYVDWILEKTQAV
FXIIa inh mix = inhibitors of human coagulation factor XIIa, pooled mixtures; purified FXIIa, fluorogenic substrate; inhibition, % at 5 µM; P00748; 62,000 tested, 0.2% active
C1s block = human complement C1s inhibition. purified C1s, fluorogenic AMC substrate, pooled mixtures. mean inhibition % of two 10-compound mixtures (hits give high values), % at 5 µM (by protocol). 62,000 tested, 0.16% active;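 active = inhibition above 20% in each of the two 10-compound mixture wells holding the compound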
HePTP inh = human HePTP phosphatase inhibition | P35236 | recombinant HePTP phosphatase activity, OD absorbance | inhibition, % at 20 µM | 110,000 tested, 0.64% active; in the data active = inhibition above about 50%
Hits are given with their value; - = inactive; . = not tested or not shown. Shown are actives, neighbours in structure and some others; about 1.4% of the full set was active somewhere. Rule as the data show it, unless noted: active = inhibition above about 20% (passing the limit was not always enough); inactive = the rest.

SMILES	Cathepsin G inh	PLAP act	FXIa inh mix	FXIIa inh mix	C1s block	HePTP inh
O=C1NN(c2ccc(F)cc2)C(=O)/C1=C\c1ccc(-c2cccc(C(=O)O)c2)o1	.	.	.	.	.	102.4
O=[N+]([O-])c1ccc(N2CCCC2)cc1Sc1cccc2cccnc12	.	.	.	.	.	-
COc1ccc2c(c1)CCc1c(C(=O)NCc3cccnc3)noc1-2	87	-	-	-	-	-
N=c1sc(Cc2cccc(Cl)c2)cn1CC(=O)c1ccccc1	.	.	.	.	.	-
CCCC(=O)Nc1ccc(C(=O)NNC(=S)NC(=O)c2cccs2)cc1	.	2.4	.	.	.	.
COc1ccccc1CNc1n[nH]c(NCc2ccccc2OC)n1	-	-	-	-	-	-
COc1ccc(/C=N/Nc2nc3ccccc3o2)cc1O	.	2.1	.	.	.	.
COCCNC(=S)NNC(=O)c1ccco1	.	2.1	.	.	.	.
Cc1cc2nc(-c3ccc(NC(=O)c4ccc5c(c4)OCCO5)cc3O)oc2cc1C	.	.	.	.	.	-
COc1ccc(CC(=O)NNC(=O)c2ccc(Cl)cc2)cc1OC	.	.	.	.	.	-
COc1ccc(C(=O)NNC(=S)NC(=O)c2ccco2)cc1	.	-	.	.	.	.
O=C(/C=C\c1ccccc1)Nc1ccc2nn(-c3ccc(F)cc3)nc2c1	.	.	.	.	.	61
COc1cc(/C=N\Nc2nc3ccccc3o2)cc(OC)c1OC	.	.	.	.	.	-
O=C(Cc1ccccc1)Nc1ccc2nn(-c3ccc(F)cc3)nc2c1	.	.	.	.	.	-
COc1cc(/C=N/Nc2nc(-c3ccccc3)c(-c3ccccc3)s2)ccc1O	.	.	.	.	.	-
Cc1cc2c3c(c1)C(C)(c1ccccc1)CC(C)(C)N3C(=O)C21C(C#N)=C(N)OC2=C1C(=O)CC(C)(C)C2 (centres undefined)	.	2	.	.	.	.
Cc1ccccc1Nc1nnc(SCc2cc([N+](=O)[O-])cc3c2OCOC3)s1	.	2	.	.	.	.
Cc1ccc(O)c(Sc2cc(C)ccc2O)c1	-	2.5	-	-	-	-
S=C1NC(=S)/C(=C\c2ccc(-c3ccc(Br)cc3)o2)S1	.	.	.	.	.	92.8
COc1cccc(NC(=O)NC2CCN(Cc3nnnn3Cc3ccc(F)cc3)CC2)c1	-	2.1	-	-	-	-
Cn1cccc1/C=C1/C(=O)NC(=S)N(c2cccc(Cl)c2)C1=O	.	.	.	.	.	100.6
COc1ccc2ccccc2c1C(O)c1nccn1C (centres undefined)	-	2	-	-	-	-
CN1CCN(c2ccc(C(=O)c3cccc(F)c3)cc2)CC1	.	.	.	.	.	-
COc1ccc(CC(=O)Nc2ccc3c(c2)CCC3)cc1OC	.	2.1	.	.	.	.
O=C(CC(NS(=O)(=O)c1ccc(Cl)cc1)c1ccco1)NCc1ccco1 (centres undefined)	-	-	-	70	-	-
SMILES	Cathepsin G inh	PLAP act	FXIa inh mix	FXIIa inh mix	C1s block	HePTP inh
COc1cc(/C=N/N2CCN(Cc3ccc(C)cc3)CC2)cc(OC)c1O	.	.	.	.	.	-
CCC(Nc1ccccc1)C(=O)N/N=C/c1cc([N+](=O)[O-])ccc1O (centres undefined)	.	.	.	.	.	-
Cc1ccc(-c2nc3cc(NC(=O)C(C)C)ccc3o2)cc1	-	2.5	-	-	-	-
COc1cc(NC(=O)c2cccs2)c(OC)cc1NC(=O)CCn1nnc2ccccc21	-	-	-	-	21.0	-
O=C(Nc1ccc2nn(-c3ccc(F)cc3)nc2c1)c1cccc(Br)c1	.	.	.	.	.	57
COC(=O)c1ccc(C2C(C(=O)OCC(C)C)=C(C)N=C3SCCC(=O)N32)cc1 (centres undefined)	-	-	29	-	-	-
Cc1ccc(N=Cc2c[nH]c3ccccc23)cc1[N+](=O)[O-]	.	.	.	.	.	-
O=C(Nc1cccnc1)C1OCCc2ccccc21 (centres undefined)	-	-	-	-	-	-
CNC(=S)NNC(=O)Cc1ccc(OC)c(OC)c1	.	2.1	.	.	.	.
CCCNC(=O)CC(NS(=O)(=O)c1ccc(Cl)cc1)c1ccco1 (centres undefined)	-	-	-	-	-	-
COC(=O)c1c(N)sc(C(=O)Nc2ccc(OC)cc2)c1C	.	.	.	.	.	-
COc1ccc(CCNc2ncnc3[nH]ncc23)cc1OC	-	2	-	-	-	-
COc1ccc(C2C(C(=O)c3cccs3)=C(O)C(=O)N2c2nncs2)cc1 (centres undefined)	22	-	43	-	-	-
C=C(C)Cn1c(SCC(N)=O)nc2sc3c(c2c1=O)CCC3	.	.	.	.	.	-
Cc1ccccc1OCC(=O)NNC(=O)C(F)(F)F	.	.	.	.	.	-
COc1cccc(OCCCCN2CCCC2)c1	.	.	.	.	.	-
COc1ccc(NC(=O)c2ccc(Nc3nnc(C)c4ccccc34)cc2)cc1	.	.	.	.	.	60
COc1ccc(CCNc2ccncn2)cc1OC	.	-	.	.	.	.
CC(=O)NC(c1ccco1)c1ccc2cccnc2c1O (centres undefined)	-	2.7	-	-	-	-
CC(C(=O)NN)C1=NC(C)(C)Cc2ccccc21 (centres undefined)	.	.	.	.	.	54
COC(=O)c1cc(=O)[nH]c(Nc2nc3ccccc3o2)n1	.	.	.	.	.	-
COc1ccccc1-c1cc(C(=O)NC(C)c2ccccc2)no1 (centres undefined)	33	-	-	-	-	-
O=C(O)c1cccc(-c2ccc(C=C3C(=O)c4ccccc4C3=O)o2)c1	.	.	.	.	.	98.4
Cc1ccccc1Cn1nc(C)c(NC(=O)c2noc3c2CCc2ccccc2-3)c1C	72	-	-	-	-	-

Screening results from PubChem.
